Measured values as given in PubChem BioAssay AID686971 (National Center for Advancing Translational Sciences (NCATS), 2013).
Hit rate of the full screen: of about 360,000 compounds, about 7,500 (2.1%) were called active. Roughly 8% stayed inconclusive and do not appear here. Many of the other results were omitted from the sample, so actives are more common in it than they were. Unmarked numbers belong to inactive results. Calls follow the shape of the dose curve; as a rule, active = well fitted cell-killing curve with a large enough effect; inconclusive = small, poorly fitted or top-dose-only effect, or effect the other way, or another doubt; inactive = no such curve, though single readings can be large or run the other way.

Test: qHTS for induction of synthetic lethality in tumor cells producing 2HG: qHTS for the HT-1080-IDH1KD cell line
Conditions: HT-1080 IDH1 knockdown viability, ATP luminescence, 48 h; series mostly up to 46.1 µM; activity, negative = toxicity: at the top concentration
Source text: Unbiased genomic sequencing for 22 glioma genomes found recurrent mutation of IDH1 on chromosome 2q33, a gene encoding the cytosolic isoform of IIDH1 associated with the tri-carboxylic acid cycle (TCA) that catalyzes the oxidative decarboxylation of isocitrate, yielding alpha-ketoglutarate and CO2 via NADP+ to NADPH conversion. Subsequent studies confirmed the recurrent IDH mutations in up to 70% of secondary gliomas and in 10% of AML cases. In addition, the somatic mutation of cancer-associated IDH1 is a point mutation resulting in various amino-acid substituents at Arginine132 (IDH1 R132), a key residue found in the enzyme's active site that when mutated, results in the loss-of-function in metabolizing isocitrate but confers a gain-of-function to produce the oncometabolite 2-hydroxyglutarate (2HG). This in effect defines IDH1 as an oncogene and provides an extraordinary opportunity to discover chemical probes against mutant IDH1 that may translate into much needed new therapies for glioma and AML patients.
This assay aims to perform a synthetic-lethal screen for chemical probes specific for 2HG-producing tumor cells using matched paired cell lines (1) HT-1080-NT fibrosarcoma cell line that overproduces 2HG and (2) HT-1080-IDH1KD cell line which has IDH1 expression knocked-down. Desirable compounds are toxic to the NT fibrosarcoma cell line but not to the IDH1KD cell line. The data in this AID corresponds to the results of the qHTS against the HT-1080 IDH1KD cell line.
[1] Dang L, Jin S, Su SM. IDH mutations in glioma and acute myeloid leukemia. Trends of Mol Med. 2010; 16(9): 387-97.
[2] Dang L et al. Cancer-associated IDH1 mutations produce 2-hydroxyglutarate. Nature. 2010; 465(7300):966.
Molecular Libraries Probe Production Centers Network [MLPCN]
NIH Chemical Genomics Center [NCGC]
Assay Submitter (PI): Lenny Dang Ph.D., Agios Pharmaceuticals
Suspensions of trypsinized HT-1080-IDH1KD cells were dispensed into white, tissue culture-treated, solid 1536-well plates at 5uL/well (750 cells/well final concentration) in RPMI medium supplemented with 5% FBS. Plates were incubated at 37 degrees C for 2 hours, after which 23 nL of compounds or DMSO were delivered to each well using a pin tool. Plates were then incubated at 37 degrees C for an additional 48 hours. CellTiter-Glo viability reagent (Promega) was dispensed into wells (2.5uL/well) and incubated at room temperature for 10 minutes. The plates were measured on a PerkinElmer ViewLux plate reader for luminescent signal (clear filter, 1 sec exp.). DMSO-treated control wells and media-only (no cells) control wells were used to normalize %Activity of identified toxic compounds; DMSO-treated wells corresponded to 0%Activity (100% viability), while media-only controls were used to normalize 100%Activity (0% viability). To minimize variability between cell lines, both HT-1080-NT and HT-1080-IDH1KD lines were dispensed and treated with identical compound series in single batches.
Concentration-response curves were fitted to the signals arising from the resulting luminescence. The concentration-effect curves were then classified based on curve quality (r2), response magnitude and degree of measured activity, and compounds were subsequently categorized based on their curve class.
Potency is read from the fitted curve at half-maximal effect.

Row | Compound | activity, negative = toxicity [%] | Potency
1 | CN1CCc2cc3c(cc2[C@H]1[C@@H]1OC(=O)c2c1ccc1c2OCO1)OCO3 | 3.58 | 
2 | Cc1nc2nc(C)c(CCC(=O)N3CCC4(CC3)OCCO4)c(C)n2n1 | 15.2 | 
3 | O=P(OC1=CCCCC1)(c1ccccc1)c1ccccc1 | -14.1 | 
4 | NC(=O)Nc1cccc(C(F)(F)F)c1 | 0.786 | 
5 | O=C1NC(=O)N(Cc2ccco2)C(=O)/C1=C\c1ccc(-c2ccc(F)cc2)o1 |  | 18.4 µM (active)
6 | O=C(NC1CCCCC1)N1Cc2cc(N3CCCCC3)ccc2-n2nncc2C1 | 13.2 | 
7 | COC(=O)C1=C(c2ccc(OCc3ccccc3)cc2)C[C@@H]2CC[C@H]1N2C(=O)NCc1ccc(Cl)cc1 | 2.58 | 
8 | CN(C)CC1Oc2ccccc2OC1(O)c1ccccc1 (stereo not given) |  | 4.61 µM (active)
9 | CC(CC(C#N)(c1ccccc1)c1ccccc1)N1CCCCC1 (stereo not given) | 7.07 | 
10 | CC(=O)Nc1ccccc1C(=O)OCC(=O)c1cccc2ccccc12 | 4.55 | 
11 | O=c1c2ccccc2nc(/C=C/c2ccc(F)cc2)n1-c1ccccc1O |  | 20.6 µM (active)
12 | Cc1ccc(OC(=O)N(C)C[C@@H]2OCc3cnnn3CCCC(=O)N([C@H](C)CO)C[C@@H]2C)cc1 | 0.516 | 
13 | COc1cc(Cn2c(N)c(C(=O)NCc3ccco3)c3nc4ccccc4nc32)cc(OC)c1OC |  | 8.91 µM (active)
14 | Cc1cc(C)cc(NC(=S)NC2CC3CCCC(C2)N3Cc2cccs2)c1 (stereo not given) |  | 12.6 µM (active)
15 | CCOc1cccc(=NC2CCCCC2)c2c(C)[nH]c(C)c12 |  | 20.6 µM (active)
16 | CC(=O)Nc1ccc(C(=O)C(Cc2ccccc2)N(C)C)cc1 (stereo not given) | 2.05 | 
17 | COC(=O)C1=C(c2ccccc2)C[C@@H]2CC[C@H]1N2C(=O)NCc1ccco1 | 10.2 | 
18 | O=C(NC(=S)N1C[C@H]2C[C@H](C1)c1cccc(=O)n1C2)c1ccc(F)cc1 | 3.21 | 
19 | COc1ccc2c3c1O[C@H]1C[C@@H](O)C=C[C@@]31CCN(C)C2 |  | 5.8 µM (active)
20 | C=CCN1C(=O)C2(C(C(=O)OCC)=C(N)Oc3c2c(=O)oc2ccccc32)c2ccccc21 (stereo not given) | 6.5 | 
21 | COc1ccc(C(=O)CC2C(=O)N(C)C(=O)N(C)C2=O)cc1 | -2.16 | 
22 | C[C@]12CCCCC1=CC(=O)C1C2CC[C@@]2(C)C1C[C@@H](F)[C@@H]2O (stereo not given in full) | -0.58 | 
23 | COc1ccccc1C1=NCc2nnc(CSC)n2-c2ccc(Cl)cc21 | -20.5 | 
24 | CCOC(=O)CNC(=O)N1Cc2cc(N3CCCCC3)ccc2-n2nncc2C1 | 15.5 | 
25 | COC(=O)C1=C(c2ccc(OCc3ccccc3)cc2)C[C@@H]2CC[C@H]1N2C(=O)NCc1cccc(F)c1 | -15 | 
26 | CC1CC=CCC12C(=O)NC(=S)NC2=O (stereo not given) | 12.1 | 
27 | COc1ccc(N2C(=O)/C(=C/c3ccco3)C(=O)NC2=S)cc1 | 1.76 | 
28 | COc1cccc(C(c2nnnn2-c2ccc3c(c2)OCCO3)N2CCC3(CC2)C(=O)NCN3c2ccccc2)c1OC (stereo not given) |  | 16.4 µM (active)

Row | Compound | activity, negative = toxicity [%] | Potency
29 | CC1CNCCN1c1ccc(Cl)cc1 (stereo not given) | 1.1 | 
30 | c1cc2c(c(NC3=NCCCS3)c1)CCCC2 | -20.4 | 
31 | CCNS(=O)(=O)c1ccc(NC(=O)Nc2cccc(C(F)(F)F)c2)cc1 |  | 11.2 µM (active)
32 | c1ccc(N2Cc3ccccc3-n3nncc3C2)nc1 | -2.59 | 
33 | CNC(=O)O/N=C(\N)Cc1csc2ccccc12 | -5.52 | 
34 | Cc1cccc(NC(=O)OC2CN3CCC2CC3)c1 (stereo not given) | 5.13 | 
35 | O=c1c2ccccc2[nH]c(=S)n1-c1cccc(Cl)c1 | -12.2 | 
36 | COC1=CC=C2[C@H]3Cc4ccc(OC)c5c4[C@@]2(CCN3C)C1O5 (stereo not given in full) | -7.32 | 
37 | CSc1nc2ccc(C)cc2c(=O)n1-c1cccnc1 | 0.487 | 
38 | Cc1ccc(-n2c(O)c(C=NCC3CCCO3)c(=O)[nH]c2=O)c(C)c1 (stereo not given) | 5.18 | 
39 | C=C(C)C1(CCCC)C(=O)NC(=S)NC1=O | 22.4 | 
40 | COc1ccc2c(c1O)-c1cccc3c1[C@@H](C2)N(C)CC3 | -0.356 | 
41 | CC1=CC(=Cc2sc3ccccc3[n+]2C)C=C(C)O1 |  | 10.3 µM (active)
42 | Cc1nc2ccccc2c(=O)n1-c1ccc(Cl)cc1Cl | -2.58 | 
43 | c1ccc(C(CN2CCCCC2)c2ccccc2)cc1 | 14.8 | 
44 | CCOC(=O)C1(c2ccccc2)CCN(CC(O)c2ccc(NC(C)=O)cc2)CC1 (stereo not given) | -4.56 | 
45 | Cc1cc2ccccn2c1C(C[N+](=O)[O-])c1c(F)cccc1Cl (stereo not given) |  | 10.3 µM (active)
46 | CCOC(=O)c1cccc(C2=C(CNC(=O)c3ccncc3)[C@H]3CC[C@@H](C2)N3Cc2ccccc2)c1 | -5.65 | 
47 | O=c1c2ccccc2nc(CBr)n1-c1ccc(Cl)cc1 | -6.41 | 
48 | O=c1c2ccccc2nc(/C=C/c2ccco2)n1-c1ccccc1O | -27.3 | 
49 | COP(=O)(NS(=O)(=O)c1ccccc1)OC | 9.88 | 
50 | CN1CCN(Cc2ccc(OC(F)(F)F)cc2)CC1 | 10.9 | 
51 | CNC(=O)Nc1ccc(C(O)(C(=O)OC)C(F)(F)F)cc1 (stereo not given) | 3.8 | 
52 | COc1ccc(NC(=O)N2Cc3ccccc3-n3nncc3C2)cc1 | 14 | 
53 | Cc1ncoc1C(=O)NCC1=C(c2cccc3ccccc23)C[C@@H]2CC[C@H]1N2Cc1ccco1 | 3.31 | 
54 | CC12CCC3C(CCC4CC(=O)CCC43C)C1CC(=NO)C2=O (stereo not given) | -6.65 | 
55 | CC1C(=O)OC2CCN3CC=C(COC(=O)C(C)(O)C1(C)O)C23 (stereo not given) | 6.77 | 
